According to PubChem BioAssay AID588592 (Sanford-Burnham Center for Chemical Genomics, 2011):
Some of the results follow. The source made the active and inactive calls. How the calls were made is not given here.

Test: fluorescence interference of Apaf-1 activator hits, dose response, artefact control for Apaf-1 activator project (AID 588592)
Settings: fluorescence interference counterscreen, Apaf-1 activator assay
With `CCN(CC)CCOc1ccc2c(c1)C(=NNC(=O)c1ccccn1)c1cc(OCCN(CC)CC)ccc1-2` the EC50 was > 100 µM (inactive).
For `C=C(C)C(=O)Nc1cccc(C2=NOC3(C2)C[C@H](C(N)=O)N(C(=O)C(c2ccccc2)c2ccccc2)C3)c1` (some centres undefined), the EC50 was > 100 µM (inactive).
With `C=CC1=C(C(=O)O)N2C(=O)[C@@H](NC(=O)/C(=N\OCC(=O)O)c3csc(N)n3)[C@H]2SC1` the EC50 was > 100 µM (inactive).
For `C=CC1=C(C(=O)O)N2C(=O)[C@@H](NC(=O)/C(=N/OCC(=O)O)c3csc(N)n3)[C@H]2SC1`, the EC50 was > 100 µM (inactive).
